Assay [1] has as its target T1, Aspartate--tRNA(Asp/Asn) ligase (Mycobacterium tuberculosis (strain ATCC 25618 / H37Rv)) (UniProt P9WFW3). Further: in the data most compounds retested in dose-response had high values.
T1 sequence (whole entry): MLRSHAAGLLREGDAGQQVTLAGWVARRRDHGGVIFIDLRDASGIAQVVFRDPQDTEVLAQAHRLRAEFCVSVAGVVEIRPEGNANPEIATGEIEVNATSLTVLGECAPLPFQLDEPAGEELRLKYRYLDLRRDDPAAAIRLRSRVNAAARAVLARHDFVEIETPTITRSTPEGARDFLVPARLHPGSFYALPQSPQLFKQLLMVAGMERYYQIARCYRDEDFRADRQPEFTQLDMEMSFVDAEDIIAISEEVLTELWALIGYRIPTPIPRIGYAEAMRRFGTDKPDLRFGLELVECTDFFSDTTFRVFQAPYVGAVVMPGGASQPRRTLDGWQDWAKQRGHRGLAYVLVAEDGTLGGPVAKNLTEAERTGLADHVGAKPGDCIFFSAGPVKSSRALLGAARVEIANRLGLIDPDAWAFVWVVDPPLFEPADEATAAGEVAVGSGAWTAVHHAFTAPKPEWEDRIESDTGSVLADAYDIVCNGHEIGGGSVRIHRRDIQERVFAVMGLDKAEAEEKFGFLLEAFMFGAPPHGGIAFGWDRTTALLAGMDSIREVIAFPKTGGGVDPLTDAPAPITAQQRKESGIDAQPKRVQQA
The assay can be described thus: Assay for Asp RNA synthetase-1 from Mycobacterium tuberculosis. Conditions: 30 µM. Also noted: scale not given: direction of the effect not stated beside the values. The format is functional.

Assay [2] deals with Shiga toxin 2 (Escherichia coli O157:H7) (UniProt P09385+P09386). The assay can be described thus: E. coli 0.157:H7 Shiga Toxin SOP - stx2 screening assay. The class given is functional. Also noted: scale not given: direction of the effect not stated beside the values. The settings on record: 30 µM.

For the molecule `CN(Cc1ccc2c(c1)OCO2)Cc1nc2c(cnn2C)c(=O)[nH]1`, the Percent Effect in assay [1] was -0.843%; in assay [2], 27.6%.

As for `O=C(c1ccsc1)N1CCCC(c2cc(C(F)(F)F)[nH]n2)C1` (configuration not stated), the Percent Effect was determined as 7.19% in assay [1] and 28% in assay [2].

Regarding `CN(C)CC(=O)N1CCC2(CC1)COC(COc1ccccn1)C2` (configuration not stated), the Percent Effect in assay [1] was 2.27%; in assay [2] it was -20.6%.

`CC1CN(CC2CCCCC2)CCN1c1ccc2nncn2n1` (configuration not stated): the Percent Effect in assay [1] is -1.32%; in assay [2], -96.5%.

For `CCc1cnc(CN(C)C2CCN(CCS(C)(=O)=O)C2)o1` (configuration not stated), the Percent Effect in assay [1] was 0.585%; in assay [2], -7.2%.

`O=C(NCCN1CCCCCC1=O)c1n[nH]c(=O)c2ccccc12`: the Percent Effect in assay [1] is -3.85%; in assay [2], -6.19%.

`COCC(=O)NC1CC2(CCN(Cc3ccco3)CC2)c2ccccc21` (configuration not stated): the Percent Effect in assay [1] is 5.52%; in assay [2] it was -5.13%.

`CS(=O)(=O)c1ccc(CNC2CCCN(c3cccnn3)C2)cc1` (configuration not stated): the Percent Effect is -4.64% in assay [1] and 4.3% in assay [2].

Consider `O=C(c1cc(C2CC2)[nH]n1)N1CCN(Cc2ccsc2)CC1`, for which the figures for the Percent Effect in assay [1] and in assay [2] were -6.85% and -27.3%, respectively.

Regarding `c1cnnc(N2CCCC2CNCc2cc[nH]n2)c1` (configuration not stated), the Percent Effect was -3.63% in assay [1] and -20% in assay [2].

As for `O=C(NCc1ccccc1)N1CCC2(CC(=O)N(c3ccsc3)C2)C1` (configuration not stated), the Percent Effect was -2.24% in assay [1] and -10.6% in assay [2].

Take `CC(NC(=O)NCC1(c2ccccc2)CCC1)c1nncn1C` (configuration not stated): the values for the Percent Effect in assay [1] and in assay [2] were 0.759% and 14.9%, respectively.

Take `Cc1nccn1C1CCCN(C(=O)COCC(F)(F)F)C1` (configuration not stated): the Percent Effect is -1.01% in assay [1] and -10.2% in assay [2].

For `CC(=O)N1CCCN(CC(C)(O)c2cccc(C(F)(F)F)c2)CC1` (configuration not stated), the Percent Effect in assay [1] is 0.301%; in assay [2], -32.4%.

As for `Cc1nnc(CN2CCCC(c3cc(C(N)=O)[nH]n3)C2)o1` (configuration not stated), the Percent Effect was -2.96% in assay [1] and 4.59% in assay [2].

With `COc1ccc(NC(=O)NC(C)(C)c2noc(C)n2)cc1`, the results for the Percent Effect in assay [1] and in assay [2] were -6.73% and -8.05%, respectively.

For `CN(Cc1ccc(Cl)s1)C(=O)c1cccc(OCC(N)=O)c1`, the Percent Effect in assay [1] is -2.2%; in assay [2] it was 0.368%.

As to `CCOc1ccc(C2CC(=O)Nc3c2c(=O)nc2sccn32)cc1` (configuration not stated), the Percent Effect is 0.813% in assay [1] and -16.9% in assay [2].

For the molecule `Cc1nc(C)n(C2CCCN(C(=O)Cc3n[nH]c4ccccc34)C2)n1` (configuration not stated), the values for the Percent Effect in assay [1] and in assay [2] were 2.55% and -3.54%, respectively.

With `Cc1noc(C2CCCN(C(=O)c3ccc(Br)o3)C2)n1` (configuration not stated), the figures for the Percent Effect in assay [1] and in assay [2] were -2.54% and -8.47%, respectively.

Consider `Cc1nn(C)c(C)c1C1CCCN1CCCc1nc2ccccc2o1` (configuration not stated), for which the Percent Effect stood at 3.71% in assay [1] and 7.57% in assay [2].

Turning to `CC(C)(C)c1nc(CN2CCCC2Cn2cccn2)no1` (configuration not stated), the results for the Percent Effect in assay [1] and in assay [2] were -2.09% and -50.8%, respectively.

As to `Cc1nnc(N2C[C@H](C(=O)NCC3CC3)[C@@H]3CCO[C@@H]3C2)s1`, the results for the Percent Effect in assay [1] and in assay [2] were -0.219% and -6.05%, respectively.

Turning to `CC(C)c1nccn1C1CCCN(C(=O)c2ccc3[nH]nnc3c2)C1` (configuration not stated), the values for the Percent Effect in assay [1] and in assay [2] were -3.89% and -22.6%, respectively.

In the case of `O=C(c1cc(Cl)cc(Cl)c1)N1CCN(c2nccs2)CC1`, the Percent Effect in assay [1] is -0.345%; in assay [2], -14.9%.

Turning to `c1ccc(CN2CCc3ncnc(-c4ccsc4)c3CC2)nc1`, the Percent Effect was 0.199% in assay [1] and -6.45% in assay [2].

Turning to `Cc1nnc2n1CCN(C(=O)c1cc(C)n(-c3ccccn3)c1C)C2`, the Percent Effect in assay [1] was found to be 4.19%; in assay [2], 32.2%.

For `CCC(=O)N1CCC2(CC1)c1nc[nH]c1CCN2S(C)(=O)=O`, the Percent Effect in assay [1] is -2.17%; in assay [2], 14.6%.

As for `COCCN1CCN(Cc2noc(C3CC3)n2)CC1C` (configuration not stated), the Percent Effect in assay [1] was -6.85%; in assay [2], -12.1%.

As to `O=C(c1cccs1)N1CCC(Cn2nc(-c3ccco3)ccc2=O)CC1`, the Percent Effect in assay [1] was -3.23%; in assay [2] it was 5.24%.

Regarding `COc1ccc(Cl)cc1C(=O)N1CCCC(n2nc(C)nc2C)C1` (configuration not stated), the results for the Percent Effect in assay [1] and in assay [2] were -5.94% and 7.05%, respectively.

`CC(C)(C)c1n[nH]c(C2CN(C(=O)c3ccsc3)CCO2)n1` (configuration not stated): the Percent Effect is -2.97% in assay [1] and 7.5% in assay [2].

As to `CC(NCc1ccccc1Br)c1ccc2[nH]c(=O)[nH]c2c1` (configuration not stated), the Percent Effect in assay [1] was 5.02%; in assay [2] it was -5.76%.

Regarding `CC(C)c1nc(C2CCCN2C(=O)c2cnc[nH]2)no1` (configuration not stated), the Percent Effect in assay [1] was 0.204%; in assay [2], 26.7%.

Turning to `COc1ccc(C(=O)N(C)Cc2cccc(C#N)c2)c(OC)c1OC`, the Percent Effect is -1.51% in assay [1] and 30.3% in assay [2].

With `Cc1ccc(S(=O)(=O)N2C[C@@H]3C[C@@H](NC(=O)C(C)(C)C)[C@@H]3C2)cc1`, the values for the Percent Effect in assay [1] and in assay [2] were 1.47% and 6.78%, respectively.

For `Cc1ccc(C(N)c2cccc(S(C)(=O)=O)c2)cc1` (configuration not stated), the Percent Effect in assay [1] is -0.691%; in assay [2] it was -0.145%.

As for `O=C1CCC(C(=O)NCc2nn(-c3ccccc3)c3c2CCC3)CN1` (configuration not stated), the Percent Effect in assay [1] is -2.23%; in assay [2], -54.3%.

Consider `CN(C)c1cc(CNC(=O)c2cn(-c3ccc(F)cc3)nn2)ccn1`, for which the results for the Percent Effect in assay [1] and in assay [2] were 1.09% and 6.86%, respectively.

For `O=C(NCc1ccccc1CN1CCC(O)CC1)Nc1cccnc1`, the Percent Effect is 1.28% in assay [1] and -12.1% in assay [2].

As to `CSCc1cccc(S(=O)(=O)NCCCO)c1`, the Percent Effect in assay [1] was 13.1%; in assay [2], -26.7%.

For `Cn1cnc2c1C(COCc1cccnc1)N(Cc1ccccn1)CC2` (configuration not stated), the Percent Effect in assay [1] was 2.65%; in assay [2], -18.6%.

Regarding `CC(C)C1CN(C(=O)c2nccnc2N)CCS1` (configuration not stated), the values for the Percent Effect in assay [1] and in assay [2] were 13% and -15.2%, respectively.

As for `CCC(C)CNc1ccc2oc(COC)nc2c1` (configuration not stated), the Percent Effect is 65.3% in assay [1] and -59.7% in assay [2].

Turning to `CC(C)NC(=O)Nc1ccc(CNCc2cccc(C#N)c2)cc1`, the results for the Percent Effect in assay [1] and in assay [2] were 0.232% and -108%, respectively.

`COc1ccc(OCCCN2CCOC(Cn3cccn3)C2)cc1` (configuration not stated): the Percent Effect was -0.393% in assay [1] and 5.03% in assay [2].

As for `O=C(CN1C=Nc2ccccc2S1(=O)=O)NCCc1cccs1`, the Percent Effect in assay [1] is 0.225%; in assay [2], -2.28%.

For the molecule `CCN(CC)c1ccc(C(=O)NCc2cccnc2-n2cncn2)cn1`, the Percent Effect in assay [1] was 6%; in assay [2] it was -12.3%.

`CCN(Cc1cccc(Cl)c1)Cn1nc(C)c2c(C)onc2c1=O`: the results for the Percent Effect in assay [1] and in assay [2] were -2.62% and 21.7%, respectively.

Take `COCC1CC2(CCN(C(=O)c3occc3C)CC2)CO1` (configuration not stated): the Percent Effect in assay [1] is 2.64%; in assay [2], -0.429%.

Take `Cc1cccc(OCCC(=O)N2CCN(S(=O)(=O)N(C)C)CC2)c1C`: the Percent Effect is -1.74% in assay [1] and -7.47% in assay [2].

The values above are taken from ChEMBL document CHEMBL3988442, “University of Dundee, Small-Polar-MMV Screening Library” (2021).
